RE007 growth inh – less growth of the S. pombe RE007 Vpr strain. S. pombe RE007 Vpr strain, BacTiter-Glo ATP luminescence, 24 h. Potency, µM (highest dose often 92.2 µM), inactives show at the top dose activity change, negative = less growth, usual class: inhibitors. 0.21% of 360,000 active. AID 651644; active = well fitted falling curve with a large enough effect; inconclusive = small, poorly fitted or top-dose-only effect; inactive = no such curve, though single readings can be large or run the other way; note: nearly all actives have a fitted effect of over 50% in size
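Fission yeast RE007 carrying one integrated HIV-1 vpr copy, seeded at OD 0.01 in PMG+AL medium with 23 nL pinned compound. Grown 24 h at 30 degrees; viability read by BacTiter-Glo luminescence after 5 min.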
Sm TGR block – S. mansoni TGR enzyme inhibition; Q962Y6; purified TGR, DTNB reduction, TNB absorbance 405 nm; Potency, µM (doses to about 114 µM), inactives show top-dose activity change, negative = inhibition, actives largely listed as inhibitors; 3% of 360,000 active; note: nearly all actives have a fitted effect of over 60% in size
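First, TGR (20 nM dispensed) and NADPH were mixed with compound. Second, a 15 min room-temperature incubation followed. Third, further NADPH and then DTNB were added to start the reaction. Finally, TNB absorbance was monitored kinetically.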
MARV entry inh – blocks Marburg virus binding to or entry into cells; Marburg virus pseudotyped entry inhibition, cell reporter; Potency, µM (doses to about 37.8 µM), for the others: at the highest dose activity change, negative = inhibition, usual class: inhibitors; 1.8% of 300,000 active; AID 540276; calls by dose curve; tested in HEK293 cells
FMDV inh – foot and mouth disease virus antiviral activity; 1.2% of 410,000 active; FMDV antiviral cell-based qHTS; Potency, µM (doses to about 57.9 µM), for the others: top-dose activity change, negative = inhibition, most hits filed as inhibitors; calls by dose curve; tested in HEK293T cells; note: read-out not given here; nearly all actives have a fitted effect of over 45% in size
HCV inhibitor – inhibitors of hepatitis C virus infection | Huh7.5.1 HCVcc-Cre infection, luciferase reporter, 44 h | Potency, µM (titrated, usually from 41.8 µM), for the others: at the top dose activity change, negative = inhibition, usual class: inhibitors | 3.4% of 340,000 active | AID 651820
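Luciferase read-out (15 sec integration) after a 15 min room-temperature substrate step quantifies HCVcc-Cre infection. Cells, 1,000 per well, had compound added 4 h post-plating, then virus at ~0.5 moi, and were cultured 44 h.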
LASV entry inh – Lassa virus entry inhibition. Lassa virus pseudotype entry inhibition, cell reporter. Potency, µM (doses to about 37.9 µM), without a hit: at the top dose activity change, negative = inhibition, hits mostly inhibitors. 1.2% of 300,000 active. AID 540256; calls by dose curve; tested in HEK293 cells; note: nearly all actives have a fitted effect of over 50% in size
An asterisk follows results filed as active; ? = inconclusive; nt = not tested or not shown; [ ] = remark or other dose. Rows were chosen to be rich in hits. Some 7.2% of all compounds tested hit in one or more screens of this group. Unless noted, calls come from the whole dose curve; as a rule, active = well fitted curve in the direction sought with a large enough effect; inconclusive = small, poorly fitted or top-dose-only effect, or another doubt; inactive = no such curve, though single readings can be large; an effect the other way counts as inactive or inconclusive. % is set by controls: 0 for no effect and ±100 for the full control effect; potency is the fitted concentration of half-maximal effect.

SMILES	RE007 growth inh	Sm TGR block	MARV entry inh	FMDV inh	HCV inhibitor	LASV entry inh
COc1ccc(N2CCN(C(c3ccccc3)c3nnnn3Cc3ccc(F)cc3)CC2)cc1 (configuration not stated)	0%	1%	?	-4%	-28%	?
Cc1[nH]n(-c2ccccc2)c(=O)c1N=Nc1c(O)cc(S(=O)(=O)N(C)C)c2ccccc12	4%	?	nt	13µM*	?	nt
CC(=O)Nc1cccc(-c2ccnc3c2CC(C)(C(=O)NCCc2ccccc2)O3)c1 (configuration not stated)	-7%[18.4 µM]	nt	nt	-16%	nt	nt
OCC1(Cc2ccccc2)CCN(Cc2cnc(-c3ccc(Cl)cc3)nc2)CC1	-22%	4%	?	-8%	10µM*	?
CC(=O)N1N=C(c2ccco2)CC1c1ccco1 (configuration not stated)	-1%	-24%	3%	11%	-15%	-2%
Cn1nc(CC(=O)NCc2ccc(F)cc2)c2ccccc2c1=O	-4%	4%	nt	?	11µM*	nt
CCOC(=O)c1c(NC(=O)C2c3ccccc3Oc3ccccc32)sc(C)c1CC	nt	-5%	-1%[46.1 µM]	-25%	nt	-15%[46.1 µM]
COc1ccc(Nc2nnc(SCC(=O)NC(=O)Nc3ccc4c(c3)OCCO4)s2)cc1	-3%	-2%	nt	0%	11µM*	nt
S=c1[nH]nc(-c2cc(-c3ccco3)[nH]n2)n1-c1cccc2ccccc12	-5%	11µM*	-2%	-18%	19%	2%
COc1cc(=O)n2c(c1C(=O)NCc1nonc1C)CCN(Cc1c[nH]c3ccccc13)CC2	nt	nt	nt	-5%	nt	nt
COc1ccccc1Nc1ncc(C(=O)N2CCN(Cc3ccc(OC)c(OC)c3OC)CC2)c2ccccc12	-12%	-8%	?	-12%	13µM*	13µM*
CN1C(=O)C(CC(=O)Nc2ccc(Cl)cc2)N(Cc2ccco2)C1=S (configuration not stated)	6%	10µM*	-16%	-7%	22%	-1%
Cn1c(=O)c2c3c(sc2n2c(SCC(N)=O)nnc12)C[C@H](C(C)(C)C)CC3	nt	nt	-1%	nt	nt	nt
O=C1NCCCC2c3c(cc(Br)c(O)c3Br)OC12N1CCCCC1 (configuration not stated)	-16%	22µM*	1%	9%	17%	-19%
CC(=O)Nc1ccc(CC(=O)NCCC(c2ccccc2)c2ccccc2)cc1	10%	-2%	?	0%	?	0.89µM*
CCSc1nnc(NC(=O)/C=C/c2ccco2)s1	-3%	22µM*	nt	34%	7%	nt
Fc1ccc(C2=Nc3cccc4cccc(c34)N2)cc1	6%	nt	nt	19%	2%	nt
CC1(C)Cc2nc3oc4c(=O)n(CC(=O)Nc5ccccc5)cnc4c3cc2CO1	1%	3%	13%	?	19%	1%
COc1cc(OC)c(NC(=O)CCCn2nc(C)c3sc4ccccc4c3c2=O)cc1Cl	nt	-6%	3.2µM*	-12%	nt	?
Cc1[nH]n(-c2ncc(-c3ccc(Cl)cc3)s2)c(=O)c1C(c1ccc(Cl)cc1)C(C#N)C#N (configuration not stated)	1%	?	?	?	10%	-5%
CC(OC(=O)c1ccc(NC(=O)CC#N)cc1)C(=O)Nc1ccc(Oc2ccccc2)cc1 (configuration not stated)	nt	-14%	nt	nt	nt	nt
COc1ccc(NC(=S)Nc2cc(C(F)(F)F)ccc2F)cc1	-5%	?	16%[46.1 µM]	0%	-12%	?
Oc1ccc2ccccc2c1C=NC12CN3CCN(CN(C3)C1)C2	-9%	45µM*	-18%	?	10%	-4%
CN(C)c1ccc(C(=O)/C=C/c2ccco2)cc1	-18%	45µM*	?	-10%	1%	?
COc1cc(CN(C)CC2CCCN(CCc3cccc(C(F)(F)F)c3)C2)ccc1O (configuration not stated)	1%	28µM*	?	-22%	13µM*	?
SMILES	RE007 growth inh	Sm TGR block	MARV entry inh	FMDV inh	HCV inhibitor	LASV entry inh
O=C(Nc1nc(-c2ccc(S(=O)(=O)N3CCOCC3)cc2)cs1)c1ccccc1	2%	14%	4µM*	14µM*	7.9µM*	?
O=C(c1cc(-c2ccccc2Cl)on1)N1CCN(C(=O)c2ccco2)CC1	-19%	6%	1%	4%	16%	8%
CC(=O)c1ccc(NC(=S)Nc2ccc(Br)c(Cl)c2)cc1	2%	22µM*	-16%[46.1 µM]	-7%	-16%	-10%[46.1 µM]
CCOC(=O)COc1ccc2nsnc2c1Cl	-11%	6%	?	-18%	7%	-24%
COc1ccc(NS(=O)(=O)c2cccc(NC(=O)NCCCl)c2)cc1	2%	1%	8%[46.1 µM]	7%	7.9µM*	nt
N#C/C(=C/c1ccc(N2CCCCC2)cc1)c1cccc(F)c1	2%	1%	-1%	18%	?	?
COc1ccc(C(=O)N/N=C(/C)c2cccc(NC(=O)c3ccncc3)c2)cc1OC	1%	-2%	nt	-27%	-25%	nt
O=C(NCCCO)/C(=C\c1ccco1)NC(=O)c1ccc(Br)o1	-11%	?	?	0%	11%	5%
CCCCN1CC(c2nc3ccccc3n2CCCCOc2c(C)cccc2C)CC1=O (configuration not stated)	nt	8%	0%[46.1 µM]	?	nt	14%[46.1 µM]
Cc1ccc(S(=O)(=O)c2cn(Cc3cccc(F)c3)c3cc(N4CCCC4)c(F)cc3c2=O)cc1	nt	5%	nt	1%	nt	-1%[46.1 µM]
CC(=O)N1c2ccccc2CC1C(=O)N1CCN(c2cc(Cl)ccc2C)CC1 (configuration not stated)	nt	?	nt	?	nt	-1%[46.1 µM]
Cc1cccc(-c2nc(CN3CCCC(C(=O)NC4CCCC4)C3)c(C)o2)c1 (configuration not stated)	5%	-1%	15µM*	-18%	?	7%
CN1CCc2c(OCC(=O)N3CCCc4ccccc43)cccc2C1=O	34%	1%	3.2µM*	?	-26%	?
O=C(Nc1ccc2oc(-c3cccnc3)nc2c1)c1ccc(Br)o1	7%	28µM*	-11%	-28%	-1%	4%
CCOc1ccccc1NC(=O)c1ccc2ccccc2c1	-16%	3%	-8%[46.1 µM]	16%	10µM*	-4%[46.1 µM]
C=Cc1ccc(Cn2c(=O)n(CC3CCC(C(=O)NC(C)C)CC3)c(=O)c3sccc32)cc1 (configuration not stated)	nt	3%	nt	-17%	nt	4%[46.1 µM]
CCCCCSc1cc(O)c(C(CNC)C(C)C)cc1OC (configuration not stated)	2%	1%	18µM*	-13%	?	?
OCCC1CN(Cc2cnc(-c3ccc(Cl)cc3)nc2)CCN1C1CCCCC1 (configuration not stated)	-12%	1%	nt	-13%	13µM*	nt
O=C(NC(=S)Nc1ccc(N2CCOCC2)cc1)c1ccc2c(c1)OCCO2	-14%	?	-18%	-29%	7.9µM*	?
COC1=C(Nc2ccccc2OC)C(=O)c2ccccc2C1=O	1%	?	6%[46.1 µM]	-2%	17%	13%
CCOc1ccc(CN(C(=O)c2oc3cc(C)ccc3c2C)C2CCS(=O)(=O)C2)cc1 (configuration not stated)	-3%	5%	?	-20%	?	13µM*

Screening results deposited in PubChem BioAssay by National Center for Advancing Translational Sciences (NCATS).
